Experimental data taken from PubChem BioAssay (NCI).
This is part of a sample that, as a whole, favours compounds with a hit. Of some 83,000 tested, about 20% had one in any assay.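 Activity criterion: percent growth below 10, measured after cells in 96-well plates were exposed to a single compound concentration for 48 hours.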 Calls of active or inactive are those of the source.

The compounds below were run on TK-10 renal (assay: NCI-60 one-dose screen, 48 h (100 = growth as untreated, 0 = no growth, -100 = all killed)). Settings: 10 µM unless noted.

| SMILES | growth |
| --- | --- |
| CN1CCN(Cc2ccc(NC(=O)c3cncc(C#Cc4cnc5ccc(N6CCN(C)CC6)nn45)c3)cc2C(F)(F)F)CC1 | 59% (inactive) |
| O=C(O)c1cn(C2CC2)c2cc(N3CCN(C(=O)CN4C(=O)CSC4=O)CC3)c(F)cc2c1=O | 73.5% (inactive) |
| NC/C(=C/F)COc1ccc2nc(NCc3cccnc3)oc2c1 | 74.7% (inactive) |
| C=C(C)[C@@H]1CC[C@]2(C(=O)NCCCCCN(CCC#N)CCC#N)CC[C@]3(C)[C@H](CC[C@@H]4[C@@]5(C)CCC(=O)C(C)(C)[C@@H]5CC[C@]43C)[C@@H]12 | 74.7% (inactive) |
| CCCCNNC(=O)c1ccc(-c2cccc(F)c2F)cc1 | 13.3% (inactive) |
| C#Cc1ccc(C(=O)NCc2ccc(/C=C/C(=O)c3nccn3C)cc2)cc1 | 45.1% (inactive) |
| COc1ccc(/C(N)=N/C(N)=N/c2nc3ccccc3s2)cc1 | 117% (inactive) |
| O=C(CN1CCN(c2cc(=O)[nH]c3ccc(F)cc23)CC1)Nc1ccc(Cl)cc1 | 62.2% (inactive) |
| Cc1ccc(-n2cc(/C=C/C(=O)c3ccc(O)cc3)c(-c3ccc(S(C)(=O)=O)cc3)n2)cc1 | 117% (inactive) |
| O=S(=O)(NCCCNc1nccc(-c2[nH]c(-c3ccccc3)nc2-c2ccc(Cl)c(O)c2)n1)c1cccc(F)c1 | 98.2% (inactive) |
| Cc1cc(-c2ccc(Cl)cc2)n(Cc2nnc(SCC(=O)Nc3ccc(S(N)(=O)=O)cc3)n2C2CCCCC2)n1 | 106% (inactive) |
| Oc1cccc2ccc(-c3nnc(SCc4ccc(O)c5ncccc45)n3-c3ccccc3)nc12 | 14.2% (inactive) |
| Cc1ccc(-c2nn(-c3ccccc3)cc2/C=C/C(=O)c2ccc(NC(=O)CCCCCCC(=O)NO)cc2)cc1 | 70.2% (inactive) |
| CC(C)(C)c1ccc(C(=O)Nc2sc3c(c2C(N)=O)CCC(O)C3)cc1 (stereo not drawn) | 82.8% (inactive) |
| O=C(Nc1ccc2c(ccn2Cc2ccccn2)c1)c1ccnnc1 | 60.2% (inactive) |
| CC(C)(C)c1ccc(C(=O)Nc2sc3c(c2C(N)=O)CC/C(=N\O)C3)cc1 | 32% (inactive) |
| NC(N)=Nc1ccc(Oc2cccc(Nc3ccc(Cl)cc3)c2)cn1 | 50% (inactive) |
| CCc1cccc(NC(=O)CNc2cc(S(=O)(=O)N(C)C)cc(C)c2C)c1 | 65% (inactive) |
| COc1ccc(N2C(=O)c3cc(Cl)ccc3NC2SCc2ccccc2)cc1 (stereo not drawn) | 96.2% (inactive) |

| SMILES | growth |
| --- | --- |
| O=C(CN1CCN(c2cc(=O)n(-c3ccccc3)c3ccccc23)CC1)Nc1nc(-c2ccc(Cl)cc2)cs1 | 62.4% (inactive) |
| COc1ccc(C2c3sc4c(C)cccc4c3Oc3nc(CC(=O)Nc4ccccc4)[nH]c(=O)c32)cc1 (stereo not drawn) | 141% (inactive) |
| O=C(/C=C/c1ccc(F)cc1)c1ccc(O)cc1 | 106% (inactive) |
| Cn1ccnc1C(=O)/C=C/c1ccc(NC(=O)c2c(F)c(F)c(F)c(F)c2F)cc1 | 133% (inactive) |
| Nc1cc(-c2c[nH]c3ccc(Br)cc23)nc2cc(-c3c[nH]c4ccc(Br)cc34)nn12 | 35.7% (inactive) |
| C#CCC#CCN1CCC[C@H]1C(=O)NCC(=O)OC | 99.4% (inactive) |
| COc1cc(/C=C/C(=O)c2ccc(NC(=O)CSc3nnc(-c4ccc(-c5nc6ccc(Cl)cc6[nH]5)cc4)o3)cc2)cc(OC)c1OC | 136% (inactive) |
| Oc1cccc2ccc(-c3nnc(SCc4ccc(O)c5ncccc45)o3)nc12 | 27.9% (inactive) |
| NS(=O)(=O)c1ccc(Nc2nc(SCc3ccccc3)nc3ccccc23)cc1 | 81.5% (inactive) |
| O=C1[C@@H]2Cc3c([nH]c4ccccc34)[C@H](c3c(Cl)cccc3Cl)N2C(=O)CN1C1CCN(CC2CCCCC2)CC1 | 139% (inactive) |
| NS(=O)(=O)c1ccc(Nc2nc(N/N=C/c3c[nH]c4ccccc34)nc(Nc3ccccc3)n2)cc1 | 94.7% (inactive) |
| N#Cc1c(-c2cccs2)cc(-c2cnccn2)nc1SCC(=O)Nc1ccc(Br)cc1 | 83% (inactive) |
| COc1ccc(Cn2cc3c(c2-c2cc(OC)c(OC)c(OC)c2)CCc2c(CN4CCOCC4)noc2-3)cc1 | 90.1% (inactive) |
| C=CCn1c(SCC(=O)Nc2ccc(C(=O)/C=C/c3ccc(C)cc3)cc2)nnc1-c1c[nH]c2ccccc12 | 114% (inactive) |
| COc1ccccc1C(=O)Nc1cccc2c1C(=O)C(=O)C=C2 | 116% (inactive) |
| COc1cc(-c2nn(C(C)(C)C)cc2-c2ccnc(NCCCNS(=O)(=O)c3ccc(Cl)cc3)n2)ccc1Cl | 66.1% (inactive) |
| CCc1cccc2c3c(sc12)C(c1ccc(Cl)cc1)C(C#N)=C(/N=C/c1ccc(Cl)cc1)O3 (stereo not drawn) | 56.4% (inactive) |
| C=C(C=O)[C@@H]1CC[C@]2(COC(C)=O)CC[C@]3(C)C(CC[C@@H]4[C@@]5(C)CC[C@H](OC(C)=O)C(C)(C)[C@@H]5CC[C@]43C)[C@@H]12 (stereo partly drawn) | 35.5% (inactive) |
| COc1ccccc1N1CCN(C2=CC(=O)C(C)=C(C)C2=O)CC1 | 116% (inactive) |
